# Reference: PubChem BioAssay
# Active and inactive are the calls of the source. Unless noted, how the calls were made is not given here.
# Experiments:
# [1] = A549 cell viability effects, profiling panel, calcein-AM fluorescence, 48 h, basal (AID 1162); settings: higher = more signal; further: test concentration not given here
# [2] = adipocyte viability effects, profiling panel, cell-based, 3T3-L1 adipocytes, calcein-AM fluorescence, 48 h, basal (AID 1163); settings: 3T3-L1 adipocytes viability, higher = more signal; further: test concentration not given here
# [3] = HepG2 cell viability effects, profiling panel, calcein-AM fluorescence, 48 h, basal (AID 1164); settings: higher = more signal; further: test concentration not given here
# [4] = MM1S cell viability effects, profiling panel, calcein-AM fluorescence, 48 h, basal (AID 1165); settings: higher = more signal;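 further: viability of MM1S multiple myeloma cells under basal unstimulated conditions; test concentration not given here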
# [5] = basal RPMI8226 viability, no added stimulus, profiling panel, cell-based, calcein-AM fluorescence, 48 h, PK04 Diversity Set (AID 1166); settings: RPMI8226 myeloma viability, higher = more signal;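 further: cells grown under basal conditions without added stimulus; test concentration not given here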
# [6] = basal HepG2 mitochondrial membrane potential changes, profiling panel, cell-based, JC-1 fluorescence, 24 h, 100 nL compound (AID 1167); settings: higher = more signal; further: test concentration not given here
# [7] = basal 3T3-L1 adipocyte mitochondrial potential changes, profiling panel, cell-based, JC-1 fluorescence, 3T3-L1 adipocytes, 24 h, 100 nL compound (AID 1168); settings: JC-1 mitochondrial fluorescence, higher = more signal, called active from +8 up or from −8 down; further: test concentration not given here
# [8] = basal RPMI8226 mitochondrial membrane potential changes, profiling panel, cell-based, JC-1 fluorescence, 24 h, 100 nL compound (AID 1169); settings: RPMI8226 myeloma, JC-1 mitochondrial potential fluorescence, higher = more signal; further: test concentration not given here
# [9] = basal MM1S mitochondrial membrane potential changes, profiling panel, cell-based, JC-1 fluorescence, 24 h, 100 nL compound (AID 1170); settings: higher = more signal; further: test concentration not given here
# [10] = A549 lung cancer cell viability effects, profiling panel, resazurin fluorescence, 24 h, PK04 Diversity Set (AID 1171); settings: higher = more signal, called active from +8 up or from −8 down; further: test concentration not given here
# [11] = HepG2 liver cancer cell viability effects, profiling panel, resazurin fluorescence, 24 h, PK04 Diversity Set (AID 1172); settings: higher = more signal; further: test concentration not given here
# [12] = basal S. cerevisiae growth modulation, no modifier, primary screen, OD600, strain BY4716, 24 h, basal condition (AID 1173); settings: OD600, 24 h, higher = more signal, called active from +8 up or from −8 down
# [13] = MM1S myeloma cell viability, profiling panel, resazurin fluorescence, basal, 24 h, PK04 Diversity Set (AID 1174); settings: higher = more signal, called active from +8 up or from −8 down;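 further: MM1S multiple myeloma cell line; test concentration not given here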
# [14] = molecular target: Dihydroorotate dehydrogenase (quinone), mitochondrial (Plasmodium falciparum (isolate 3D7)) (UniProt Q08210); experiment: PfDHODH enzyme inhibitors, primary screen, biochemical, C-terminal His tag, absorbance 600 nm (AID 1175); settings: DCIP absorbance 600 nm, higher = more signal, called active from +8 up or from −8 down;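 further: recombinant parasite enzyme with a five histidine tag at its C terminus; test concentration not given here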
# [15] = P. aeruginosa biofilm formation inhibitors, primary screen, strain PAO1, LB-PBS medium, absorbance 600 nm (AID 1176); further: test concentration not given here; settings: P. aeruginosa PAO1 growth/biofilm, A600, 12 h; higher = more signal
# [16] = S. cerevisiae RM11-1a growth modifiers, primary screen, strain RM11-1a, OD600, basal, 24 h (AID 1177); settings: OD600, 24 h, higher = more signal, called active from +8 up or from −8 down;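 further: cultures grown under basal conditions with no added stressor; test concentration not given here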
# [17] = E. coli acrAB mutant growth effects, primary screen, E. coli filamentation inducers, strain DRC39, OD650, 24 h (AID 1178); settings: higher = more signal, called active from +8 up or from −8 down;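 further: growth measured as culture turbidity by optical density at 650 nm; test concentration not given here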
# [18] = E. coli acrAB mutant growth effects, primary screen, E. coli filamentation inducers, strain DRC39, OD650, 48 h (AID 1179);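 further: screen aims at cell division blockers that make cells filament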; settings: E. coli DRC39 delta-acrAB growth, higher = more signal, called active from +8 up or from −8 down
# [19] = RPMI8226 myeloma cell viability, profiling panel, resazurin fluorescence, basal, 24 h, PK04 Diversity Set (AID 1180); settings: higher = more signal;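 further: RPMI8826 multiple myeloma cell line at 5000 cells per well; test concentration not given here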
# [20] = molecular target: E3 ubiquitin-protein ligase XIAP (Homo sapiens) (UniProt P98170); experiment: XIAP binders, primary screen, biophysical, small-molecule microarray, fluorescence 635 nm (AID 1181); settings: small-molecule microarray binding, higher = more signal;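 further: score merges 667 nm emission and signal to noise over triplicate slides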
# Sequence of E3 ubiquitin-protein ligase XIAP (Homo sapiens) (P98170 whole entry, looked up): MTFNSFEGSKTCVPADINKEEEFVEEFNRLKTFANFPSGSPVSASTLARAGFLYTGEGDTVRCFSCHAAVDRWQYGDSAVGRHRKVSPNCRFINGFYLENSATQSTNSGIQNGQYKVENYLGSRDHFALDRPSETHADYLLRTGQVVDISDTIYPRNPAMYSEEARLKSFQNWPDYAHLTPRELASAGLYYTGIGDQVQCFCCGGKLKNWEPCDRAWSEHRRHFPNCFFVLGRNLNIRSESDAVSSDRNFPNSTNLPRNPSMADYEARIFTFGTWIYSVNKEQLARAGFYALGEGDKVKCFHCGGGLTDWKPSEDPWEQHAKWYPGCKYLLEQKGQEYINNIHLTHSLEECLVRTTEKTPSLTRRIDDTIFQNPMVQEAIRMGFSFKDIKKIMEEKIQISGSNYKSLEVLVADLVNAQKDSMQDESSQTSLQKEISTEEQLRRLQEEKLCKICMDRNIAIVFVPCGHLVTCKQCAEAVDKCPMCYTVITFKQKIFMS
# Sequence of Dihydroorotate dehydrogenase (quinone), mitochondrial (Plasmodium falciparum (isolate 3D7)) (Q08210 whole entry, looked up): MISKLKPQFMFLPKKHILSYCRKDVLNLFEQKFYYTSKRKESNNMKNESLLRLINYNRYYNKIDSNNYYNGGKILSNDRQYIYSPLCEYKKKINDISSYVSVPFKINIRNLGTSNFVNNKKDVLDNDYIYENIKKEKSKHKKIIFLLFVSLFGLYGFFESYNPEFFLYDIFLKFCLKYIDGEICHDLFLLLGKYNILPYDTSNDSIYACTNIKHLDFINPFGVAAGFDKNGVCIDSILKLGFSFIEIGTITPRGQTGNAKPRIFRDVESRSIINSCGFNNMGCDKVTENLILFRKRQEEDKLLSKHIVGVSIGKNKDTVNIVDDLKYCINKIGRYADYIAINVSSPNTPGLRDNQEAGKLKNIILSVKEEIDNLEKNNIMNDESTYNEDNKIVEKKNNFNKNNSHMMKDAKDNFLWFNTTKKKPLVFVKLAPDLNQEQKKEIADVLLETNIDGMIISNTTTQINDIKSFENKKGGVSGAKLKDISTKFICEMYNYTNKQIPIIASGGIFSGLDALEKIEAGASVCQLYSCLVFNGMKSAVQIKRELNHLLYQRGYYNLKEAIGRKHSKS
SMILES,z-score [1],z-score [2],z-score [3],z-score [4],z-score [5],z-score [6],z-score [7],z-score [8],z-score [9],z-score [10],z-score [11],z-score [12],z-score [13],composite z-score [14],z-score [15],z-score [16],z-score [17],z-score [18],z-score [19],composite z-score [20]
O=C1O[C@H](c2ccccc2)[C@H](c2ccccc2)N2[C@H]1[C@@H](C(=O)NC[C@H](O)c1ccccc1)[C@]1(C(=O)Nc3ccc(C#CC4=CCCCC4)cc31)[C@H]2c1ccc(OCCO)cc1,0.0545,-0.405,-0.674,-1.24,-2.29,-2.36,1.27 (inactive),-1.34,-1.52,-0.527 (inactive),0.0374,1.17 (inactive),-2 (inactive),-0.186 (inactive),2.05 (inactive),3.28 (inactive),-0.227 (inactive),0.262 (inactive),-3.18,-0.316
Cc1ccc([C@@H]2CC=C(C(=O)O)[C@H](c3ccccc3)N2S(=O)(=O)c2ccc(C)cc2)cc1,-0.612,0.557,-0.825,-0.251,-2.2,-0.957,0.289 (inactive),-0.373,0.511,-0.997 (inactive),-1.02,-2.08 (inactive),-1.26 (inactive),-0.527 (inactive),-0.405 (inactive),0.0193 (inactive),-1.36 (inactive),-1.3 (inactive),-1.99,-0.202
O=C1C2C=CC(C(O)c3ccccc3)N(n3cnnc3)C2C(=O)N1Cc1ccccc1 (centres undefined),0.668,-0.0533,0.765,0.2,-1.68,0.323,0.129 (inactive),-0.605,0.474,-1.05 (inactive),-0.362,-0.0402 (inactive),-0.468 (inactive),-1.03 (inactive),1.87 (inactive),-1.08 (inactive),-0.456 (inactive),-1.03 (inactive),-0.974,0.23
COCCOC(=O)N1C(=O)[C@@]2(c3cc(C#CCCO)ccc31)[C@H](c1ccc(OCCO)cc1)N1[C@H](c3ccccc3)[C@H](c3ccccc3)OC(=O)[C@H]1[C@@H]2C(=O)NC[C@H](O)c1ccccc1,0.0831,1.33,-0.796,0.0067,-1.06,-0.0377,0.357 (inactive),0.0686,-0.709,0.703 (inactive),0.542,1.64 (inactive),-0.149 (inactive),1.06 (inactive),1.39 (inactive),2.33 (inactive),0.0733 (inactive),-0.534 (inactive),0.471,0.106
C=CCN1C(=O)[C@]2(O[C@H](CCn3cc(CCO)nn3)[C@@H]([Si](C)(C)c3ccc(OC)cc3)[C@@H]2C)c2cc(NC(=O)c3ccc(OC)cc3)ccc21,-0.423,0.727,-0.792,-2.7,-4.31,3.04,1.61 (inactive),-1.09,0.122,-2.65 (inactive),-1.89,-2.6 (inactive),-4.32 (inactive),1.31 (inactive),–,1.23 (inactive),1.8 (inactive),0.797 (inactive),-4.33,-0.104
CCCNC(=O)[C@@H]1c2ccccc2C(=O)N(C2CCCCC2)[C@H]1c1ccc(CO)cc1,0.285,-0.144,0.107,-0.524,0.0117,2.29,0.00608 (inactive),-0.192,-0.401,1.58 (inactive),0.358,1.27 (inactive),-0.206 (inactive),1.05 (inactive),-0.329 (inactive),1.61 (inactive),0.619 (inactive),0.521 (inactive),-0.154,0.304
C[C@]1(C(=O)NCCN2CCOCC2)c2ccccc2C(=O)N(Cc2ccccc2)[C@H]1c1ccc(CO)cc1,0.665,-0.337,-0.289,0.763,-1.71,1.58,-0.782 (inactive),-0.0116,-0.225,0.583 (inactive),0.702,-0.46 (inactive),0.402 (inactive),1 (inactive),0.662 (inactive),1.2 (inactive),0.223 (inactive),0.134 (inactive),0.85,0.144
C=CC[C@]1(C(=O)N2CCCCC2)N=C(c2ccc(OCCCO)cc2)O[C@H]1c1ccccc1N=[N+]=[N-],-0.871,1.65,-0.715,-1.56,-2.55,0.654,0.866 (inactive),-1.17,-0.511,-1.19 (inactive),-0.0748,-0.807 (inactive),-1.91 (inactive),2.06 (inactive),0.274 (inactive),1.55 (inactive),0.16 (inactive),-0.58 (inactive),-1.15,1.74
COc1cc(Cc2cc3c(c(CCc4ccccc4)n2)[Si](C(C)C)(C(C)C)OC3)cc(OC)c1OC,0.557,-1.22,-0.202,-2.17,-4.13,0.756,-0.411 (inactive),-0.799,-0.234,2.12 (inactive),1.47,-0.0438 (inactive),0.273 (inactive),-0.606 (inactive),0.726 (inactive),0.404 (inactive),-0.171 (inactive),0.365 (inactive),0.815,0.107
C=C[C@H](OC)[C@@H](OC(=O)Nc1ccc(SC)cc1)c1ccc(O)c(F)c1,0.137,0.0047,-0.14,-0.913,-1.07,-2.33,3.02 (inactive),-1.09,-0.75,-0.538 (inactive),-0.0359,-2.99 (inactive),0.0545 (inactive),-2.05 (inactive),1.88 (inactive),-0.703 (inactive),0.543 (inactive),0.519 (inactive),0.035,-0.192
O=C1NC(=O)C2C1C=CC(C(O)C=Cc1ccc([N+](=O)[O-])cc1)N2Nc1ccccn1 (centres undefined),0.183,-1.49,0.324,-0.141,-0.411,-0.249,-0.304 (inactive),0.412,0.423,-0.355 (inactive),-0.629,-0.203 (inactive),-0.373 (inactive),0.643 (inactive),1.23 (inactive),0.086 (inactive),0.195 (inactive),-0.466 (inactive),-0.742,0.289
COc1cc2c(cc1OC)CN(C(=O)[C@H]1[C@@H]3C(=O)O[C@@H](c4ccccc4)[C@@H](c4ccccc4)N3[C@@H](c3ccc(O)cc3)[C@]13C(=O)Nc1ccc(C#CC4(O)CCCCCC4)cc13)CC2,0.273,-0.0218,-0.155,-0.369,-0.66,-1.37,-0.263 (inactive),-0.34,0.432,1.24 (inactive),0.496,0.076 (inactive),-0.4 (inactive),-0.543 (inactive),0.89 (inactive),0.087 (inactive),-0.463 (inactive),-0.794 (inactive),1.15,0.364
CCC1=C2CN(Cc3ccccc3Br)[C@@H]([C@@H](O)Cc3ccccc3)C2C=CCC1 (some centres undefined),0.596,2.48,0.155,-3.24,-3.99,1.42,-0.473 (inactive),-0.981,-2.18,1.07 (inactive),0.596,-5.76 (inactive),-1.3 (inactive),-2.74 (inactive),-0.693 (inactive),-0.177 (inactive),1 (inactive),0.441 (inactive),-1.25,0.0451
CCCC=C(CCC)[C@@H](NC(=O)c1ccc(C(F)(F)F)cc1)c1ccccc1,-0.842,0.0679,-1.59,-2.51,-2.58,-2.98,-0.208 (inactive),-0.601,-1.13,-0.396 (inactive),-0.421,0.79 (inactive),-0.507 (inactive),-3.63 (inactive),4.02 (inactive),0.513 (inactive),0.0948 (inactive),-0.221 (inactive),-0.996,-0.253
O=C1C2C=CC(C(O)C(c3ccccc3)c3ccccc3)N(Nc3ccc([N+](=O)[O-])cc3)C2C(=O)N1c1ccccc1 (centres undefined),-0.727,-0.97,0.585,-0.224,-0.986,0.581,-0.735 (inactive),0.213,-1.44,0.452 (inactive),0.867,0.852 (inactive),0.0597 (inactive),0.665 (inactive),0.89 (inactive),0.601 (inactive),-1.12 (inactive),0.058 (inactive),-1.03,0.0553
NC(=O)NCC#Cc1ccc2c(c1)[C@]1(C(=O)N2)[C@H](c2ccccc2OCCO)N2[C@H](c3ccccc3)[C@H](c3ccccc3)OC(=O)[C@H]2[C@@H]1C(=O)N1CCN(c2ncccn2)CC1,-0.525,0.932,0.238,0.147,0.598,-1.48,1.08 (inactive),-0.356,-0.293,0.157 (inactive),-0.381,0.887 (inactive),-0.17 (inactive),-0.343 (inactive),2.31 (inactive),2.03 (inactive),1.27 (inactive),0.158 (inactive),1.19,-0.178
O=C/C=C/c1ccc(/C=C/c2ccccc2)cc1,1,-0.111,-0.167,-3.21,-4.46,-0.228,1.26 (inactive),-0.949,-2.1,0.22 (inactive),0.555,-16.4 (active),0.408 (inactive),-1.43 (inactive),0.668 (inactive),-1.01 (inactive),2.11 (inactive),1.56 (inactive),-3.21,-0.242
COC(=O)Cn1c(C(=O)N2CCCC2)cc2c1C[C@H]1CN(C(=O)c3ccccc3)[C@@](Cc3ccc(OC)cc3)(C(=O)OC)[C@@H]21,-0.643,-0.574,0.0447,-1.72,-2.24,1.49,-1.1 (inactive),-0.623,-1.95,-1.09 (inactive),0.101,1.5 (inactive),-2.14 (inactive),-0.632 (inactive),0.259 (inactive),0.569 (inactive),-0.506 (inactive),-0.031 (inactive),-2.1,0.311
